Shown is part of a subset that was picked to be rich in hits.
Pf Dd2 growth: Plasmodium falciparum Dd2 growth inhibition | P. falciparum Dd2 growth, SYBR Green, 72 h | actives 4.3% (n = 120,000) | Potency, µM (series often up to 28.9 µM), inactives show top-dose activity, negative = inhibition, usual class: inhibitors | AID 1347417; active means well fitted inhibition curve with a large enough effect;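 further: plate controls were DMSO vehicle for no effect and reference drug for full effect; nearly all actives have a fitted effect of over 65% in size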
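Infected erythrocytes (Dd2, 0.3% parasitemia, 2.5% hematocrit final) are added to compound in RPMI-1640/Albumax II medium, grown 72 h at 37C in low oxygen, then lysed with saponin/Triton-X containing SYBR Green and read by fluorescence.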
* hit, by the source's call; i = inactive; [ ] = another dose, or the depositor's remark. Potency means the concentration at half of the fitted maximal effect.

SMILES	Pf Dd2 growth
Cc1sc(NC(=O)COc2ccc(C(C)(C)C)cc2)c(C(=O)OC(C)C)c1C	28%
COc1ccc(CCNC(=O)[C@H]2CCC[C@H]2NC(=O)c2ccncc2)cc1OC	4%
Cc1c(C(=O)OCC2CCCCC2)[nH]c2c1C(=O)CC(c1ccc(F)cc1)C2 (stereo not drawn)	-13%
CCCCC(=O)Nc1c(C(=O)N2CCN(c3ccccc3F)CC2)oc2ccccc12	11µM*
Cc1ccsc1CN(Cc1ccco1)C(=O)c1ccc(Cl)cc1	13%
Cn1cc(C2CCN(C(=O)c3c(Cl)cc(Cl)cc3Cl)CC2)c2ccccc21	8.9µM*
CC(C)(C)OC(=O)N1CCC(c2c(C(=O)Nc3ccc4c(c3)OCO4)cnn2-c2ccc(F)cc2F)CC1	13µM*
Cc1ccccc1CN1Cc2nc(-c3ccccc3)ccc2OCC1=O	-7%[44.1 µM]
COc1ccc(CCC(=O)N2CCC3(CC2)CC(Cc2nc(-c4cnccn4)no2)CCO3)cc1 (stereo not drawn)	i
CCN1CCN(C2(C(=O)NCCc3ccccc3)Cc3ccccc3C2)CC1	5µM*
COc1ccc(-c2noc(C(=O)O)c2[C@@H](C)NC(=O)c2cccnc2)cc1	-24%[44.1 µM]
CC(C)N1CC2CCC(C1)N2Cc1ccc(-c2ccsc2)cc1	11µM*
COC(=O)C(NC(=O)N1CCc2nc3cc(-c4ccccc4)[nH]n3c(=O)c2C1)C(C)C (stereo not drawn)	i[5.79 µM]
CNC(=O)[C@@H](c1ccc(Cl)cc1)N1CCC[C@H]1C(=O)NCCOC	9%[44.1 µM]
O=C(c1ccncc1)N1CCCCC1c1nc(CCOc2ccc(F)cc2)no1 (stereo not drawn)	-21%
Cn1cc(CN2CCCC(C(=O)N3CCOCC3)C2)c(-c2ccc(C3CCCCC3)cc2)n1 (stereo not drawn)	-23%
Cc1ccc(-c2cc(N3CCC(CNC(=O)c4ccc(=O)[nH]c4)CC3)n[nH]2)cc1	13µM*
C[C@]1(CO)[C@H]2Cc3sc(NC(=O)c4cccc(F)c4)nc3[C@@H](CC(=O)NCc3ccco3)[C@]2(C)CC[C@H]1O	8.9µM*
CN1CCN(C(=O)c2cnn(-c3ccccc3)c2C2CCN(C(=O)OC(C)(C)C)CC2)CC1	-21%
COCCN1C(=O)CC[C@]2(C(=O)NCc3ccco3)CCCC[C@@H]12	-23%
O=C(COc1ccccc1)NC1CCCc2c1[nH]c1ccccc21 (stereo not drawn)	i
COc1ccc(Nc2cnc3ccc(N4CCOCC4)nn23)cn1	i
COc1ccc(CN2CCN(Cc3cc4ccccc4[nH]3)CC2CCO)c(C)c1C (stereo not drawn)	8.9µM*
Cc1ccc(-c2ccc3nnc(CNC(=O)c4cccc(N(C)C)c4)n3n2)cc1	i
CCOC(=O)c1c(C)oc2nc(C)nc(N3CCN(c4ccccc4F)CC3)c12	3.2µM*
SMILES	Pf Dd2 growth
COc1ccccc1N1CCN(CC[C@H]2CN(C(=O)Nc3ccccc3)CC[C@H]2CC(=O)O)CC1	2%
CC(C)CCNC(=O)N1CC(C(=O)N(C)C)C2(CCOCC2)C1 (stereo not drawn)	18%
CC(=O)NCCC(=O)N1Cc2ccccc2CC2(CCCN2CCc2ccc(C)cc2)C1 (stereo not drawn)	8.9µM*
COc1ccc(Nc2cc(C(=O)NCCCN(C)C3CCCCC3)c3ccccc3n2)c(OC)c1	8.9µM*
CCc1ncc2c(N3CC4CCC(C3)N4CC(F)(F)F)nc3ccccc3n12	3.2µM*
Cc1ccn2c(=O)c(C(=O)NCc3ccccc3Cl)c(O)nc2c1	38%
COc1ccc(NC(=O)c2cnc3c(c2)N(C(=O)Cc2ccc(O)cc2)CCC3)cn1	3%[44.1 µM]
O=C(c1ccco1)N1CCCC(Cc2nc(C3CCOCC3)no2)C1 (stereo not drawn)	1%
CNC(=O)N1CCC(OC2CCN(Cc3ccccc3)CC2)CC1	-26%
Cc1ccc(C(=O)NC(C(=O)NC2CC2)C2CCN(C(=O)c3ccc4c(c3)OCO4)CC2)cc1 (stereo not drawn)	i
Cc1ncsc1CN1CCCC(c2nc(-c3cccnc3)no2)CCNC(=O)CC1 (stereo not drawn)	i
O=c1[nH]c(C2CCCN([S+](=O)([O-])c3cccc(C(F)(F)F)c3)C2)nn1-c1cccc(Cl)c1 (stereo not drawn)	i
Cc1ccc(S(=O)(=O)N2CCCC(Cn3c(C)nc4cccnc43)C2)cc1 (stereo not drawn)	-6%
Cc1nnnn1-c1ccc(NS(=O)(=O)NCc2ccccc2)cc1	27%
CC1(COc2ccc(-c3nc(COc4ccccc4)no3)cn2)CCCNC1 (stereo not drawn)	i
CCN(CC)C(=O)C1CCN(S(=O)(=O)c2c(C)noc2/C=C/c2cccc(OC)c2)CC1	-21%
CS(=O)(=O)N1C[C@H]2CCN(Cc3cc(Cl)ccc3F)C[C@H]21	-1%
Cc1ccccc1Nc1c(-c2ccc(N3CCOCC3)cc2)nc2ccc(Br)cn12	8.9µM*
CC(C)N1C(=O)CO[C@H](c2ccc(NC(=O)c3ccc(C#N)cc3)cc2)[C@H]1CO	-9%[44.1 µM]
COc1ccccc1NC(=O)c1cc2c(n1C)CCN(Cc1ccc(F)cc1)C2	-10%
O=C(NC1CC1)[C@@H]1C[C@H](Oc2ccccc2)CN1C(=O)CC1CCCC1	3%
COc1ccc(CN2Cc3cc(NC(=O)Cc4cccs4)ccc3OC(C)C2=O)cc1 (stereo not drawn)	-5%
O=C(O)CCC(=O)N1CCCC2(Cc3ccccc3N(C(=O)C3CCCC3)C2)C1 (stereo not drawn)	6%
O=C(CN1CCC2(CC1)NC(=O)CC2C(=O)O)NCc1ccco1 (stereo not drawn)	1%
CCc1nc(C)c(CC(=O)N[C@@H]2CCNC[C@H]2O)c(=O)[nH]1	-12%
SMILES	Pf Dd2 growth
CCCCNc1nc2c(S(=O)(=O)c3ccc(Cl)cc3)nnn2c2ccsc12	-19%
Cc1cc(Br)ccc1NC(=O)Cn1cc(S(=O)(=O)N2CCN(c3ccccc3F)CC2)c2ccccc2c1=O	6%
Cn1nc(C2CCCN(C(=O)C3CCOCC3)C2)n(Cc2ccccc2)c1=O (stereo not drawn)	8%
CCOC(=O)Cn1c(=O)n(CC2CCCO2)c2nc(-c3ccccc3Cl)nc(C(N)=O)c21 (stereo not drawn)	6%
CCc1noc(-c2cn(C3CCN(C(=O)c4cc(Cl)ccc4OC)CC3)nn2)n1	-28%
CCc1noc(-c2cn(C3CCN(C(=O)c4ccc(Cl)s4)CC3)nn2)n1	i
CCOCc1cc(CN2CCN(c3cccc(Cl)c3)CC2)c(O)c2ncccc12	2.8µM*
O=C(c1ccc2[nH]ccc2c1)N1CCCN(c2cc(-c3ccc(F)cc3)[nH]n2)CC1	-19%
CC1=C(C(=O)Nc2ccc(C)cc2C)C(c2ccc(C(C)C)cc2)n2nc(C(F)(F)F)nc2N1 (stereo not drawn)	13µM*
CC(C)N1C(=O)C2(CCCCC2)C1C(=O)N1CCN(c2ccccc2F)CC1 (stereo not drawn)	-29%
COc1ccccc1NC(=O)c1ccc2c(Cl)c3c(nc2c1)CCCC3	12%
Cc1cc(=O)n(CC(=O)N[C@H](c2ccccn2)C2CC(O)C2)nc1C (stereo partly drawn)	-15%
CCc1noc(-c2cn(C3CCN(C(=O)c4ccc(OC)c(F)c4)C3)nn2)n1 (stereo not drawn)	22%
CN1CCN(c2cc(=O)c3ccnc(-c4cccc(F)c4)c3o2)CC1	i
COc1ccccc1C(=O)NC1CCN(c2cc(-c3cccs3)[nH]n2)C1 (stereo not drawn)	i
O=C(Nc1nc2n(n1)C(c1ccc(F)cc1)C=C(c1ccccc1)N2)c1ccco1 (stereo not drawn)	10µM*
O=C(Cc1ccccc1F)N1CCC(c2nc3c(nnn3Cc3ccc(F)cc3)c(=O)[nH]2)CC1	-17%
O=C(Nc1ccc([C@@H](O)[C@H]2COCC(=O)N2CCCc2ccccc2)cc1)c1cnccn1	13µM*
Cc1cnn(CC(=O)N2CCCCCCNC(=O)[C@@H]3CCCC[C@@H]32)c1	10%
CC(=O)c1cccc(NC(=O)O[C@@H]2CO[C@H]3[C@@H]2OC[C@@H]3NC(=S)NC2CCCCC2)c1	i
